# Results reported in PubChem BioAssay.
# The source made the active and inactive calls.
# How the values were obtained:
# [1] = system: Plasmodium falciparum Sir2 (PF13_0152, Sir2A); experiment: pfSir2 binders on small-molecule microarrays, primary screen, biochemical, small-molecule microarray, 635 nm fluorescence (AID 1098); details: small-molecule microarray binding, fluorescence 635 nm; higher = more signal;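 further: score merges spot fluorescence intensity with its signal-to-noise ratio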
# [2] = small-molecule microarray binders of probe aDKK1, primary screen, biochemical, biotinylated probe, 635/667 nm fluorescence (AID 1099); details: higher = more signal;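 further: score merges 667nm spot fluorescence with signal to noise across triplicate slides; reference of the scale not given here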
# [3] = small-molecule microarray binders of probe aCHRDL2, primary screen, biochemical, biotinylated probe, 635/667 nm fluorescence (AID 1100); details: higher = more signal
# [4] = splicing luciferase reporter signal modulators, primary screen, spliceosome inhibition project, cell-based, HEK293, splice +/- reporter (AID 1101); details: luminescence, 24 h, higher = more signal, called active from +8 up or from −8 down;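 further: HEK293 cells carrying a splicing-competent luciferase reporter gene; test concentration not given here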
# [5] = molecular target: Fibroblast growth factor 10 (Homo sapiens) (UniProt O15520); experiment: FGF10 binders on small-molecule microarrays, primary screen, biochemical, small-molecule microarray, 635 nm fluorescence (AID 1102); details: FGF10 binding, fluorescence 635 nm, higher = more signal
# [6] = system: glycogen synthase kinase-3 (GSK3A per assay name; protocol says GSK3B); experiment: GSK3 binders on small-molecule microarrays, primary screen, biochemical, small-molecule microarray, 635 nm fluorescence, GSK3A (AID 1103); details: small-molecule microarray binding, fluorescence 635 nm; higher = more signal; further: the record names both GSK3A and GSK3B
# [7] = molecular target: Epidermal growth factor receptor (Homo sapiens) (UniProt P00533); experiment: EGFR binders on small-molecule microarrays, primary screen, biochemical, small-molecule microarray, 635 nm fluorescence (AID 1104); details: EGFR binding, higher = more signal;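 further: score merges 667 nm emission intensity with spot signal to noise over triplicate slides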
# [8] = molecular target: Follistatin-related protein 3 (Homo sapiens) (UniProt O95633); experiment: FSTL3 binders on small-molecule microarrays, primary screen, biochemical, small-molecule microarray, 635 nm fluorescence (AID 1105); details: FSTL3 binding, higher = more signal;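 further: score merges emission near 667 nm and signal to noise per printed spot across three slides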
# [9] = molecular target: Dickkopf-related protein 1 (Homo sapiens) (UniProt O94907); experiment: DKK1 binders on small-molecule microarrays, primary screen, biochemical, small-molecule microarray, 635 nm fluorescence scan (AID 1106); details: DKK1 binding, higher = more signal;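 further: score merges emission near 667 nm with signal to noise over three replicate slides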
# [10] = system: Inhibin beta A chain (activin A); experiment: INHBA (activin A) binders on microarrays, primary screen, biochemical, small-molecule microarray, 635 nm fluorescence scan (AID 1107); details: small-molecule microarray binding, higher = more signal;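 further: mouse activin A protein probed at 4.33 µg/mL on printed slides; score merges bound-protein fluorescence near 667 nm with spot signal-to-noise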
# Sequence of Fibroblast growth factor 10 (Homo sapiens) (O15520 whole entry, looked up): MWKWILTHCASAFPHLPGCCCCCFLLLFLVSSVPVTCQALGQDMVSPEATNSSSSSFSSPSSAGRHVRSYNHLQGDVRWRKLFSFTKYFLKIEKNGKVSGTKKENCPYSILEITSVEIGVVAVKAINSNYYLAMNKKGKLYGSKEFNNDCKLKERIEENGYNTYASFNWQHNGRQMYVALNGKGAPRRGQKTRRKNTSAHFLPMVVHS
# Sequence of Follistatin-related protein 3 (Homo sapiens) (O95633 whole entry, looked up): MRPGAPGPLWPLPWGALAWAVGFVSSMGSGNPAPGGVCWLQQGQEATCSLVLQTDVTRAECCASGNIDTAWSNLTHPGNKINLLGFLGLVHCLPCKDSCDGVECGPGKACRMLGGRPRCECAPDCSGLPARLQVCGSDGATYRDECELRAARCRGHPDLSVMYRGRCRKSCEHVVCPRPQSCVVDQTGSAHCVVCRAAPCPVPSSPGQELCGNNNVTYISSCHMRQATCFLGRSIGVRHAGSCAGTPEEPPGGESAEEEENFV
# Sequence of Dickkopf-related protein 1 (Homo sapiens) (O94907 whole entry, looked up): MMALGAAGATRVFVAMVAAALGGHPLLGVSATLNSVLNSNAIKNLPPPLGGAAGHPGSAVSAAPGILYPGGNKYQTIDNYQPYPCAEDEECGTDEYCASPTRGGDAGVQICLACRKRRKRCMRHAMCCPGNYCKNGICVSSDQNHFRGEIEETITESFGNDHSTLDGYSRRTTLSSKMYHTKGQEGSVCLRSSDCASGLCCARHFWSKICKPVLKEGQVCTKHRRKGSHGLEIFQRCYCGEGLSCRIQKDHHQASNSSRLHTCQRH
# Sequence of Epidermal growth factor receptor (Homo sapiens) (P00533 whole entry, looked up): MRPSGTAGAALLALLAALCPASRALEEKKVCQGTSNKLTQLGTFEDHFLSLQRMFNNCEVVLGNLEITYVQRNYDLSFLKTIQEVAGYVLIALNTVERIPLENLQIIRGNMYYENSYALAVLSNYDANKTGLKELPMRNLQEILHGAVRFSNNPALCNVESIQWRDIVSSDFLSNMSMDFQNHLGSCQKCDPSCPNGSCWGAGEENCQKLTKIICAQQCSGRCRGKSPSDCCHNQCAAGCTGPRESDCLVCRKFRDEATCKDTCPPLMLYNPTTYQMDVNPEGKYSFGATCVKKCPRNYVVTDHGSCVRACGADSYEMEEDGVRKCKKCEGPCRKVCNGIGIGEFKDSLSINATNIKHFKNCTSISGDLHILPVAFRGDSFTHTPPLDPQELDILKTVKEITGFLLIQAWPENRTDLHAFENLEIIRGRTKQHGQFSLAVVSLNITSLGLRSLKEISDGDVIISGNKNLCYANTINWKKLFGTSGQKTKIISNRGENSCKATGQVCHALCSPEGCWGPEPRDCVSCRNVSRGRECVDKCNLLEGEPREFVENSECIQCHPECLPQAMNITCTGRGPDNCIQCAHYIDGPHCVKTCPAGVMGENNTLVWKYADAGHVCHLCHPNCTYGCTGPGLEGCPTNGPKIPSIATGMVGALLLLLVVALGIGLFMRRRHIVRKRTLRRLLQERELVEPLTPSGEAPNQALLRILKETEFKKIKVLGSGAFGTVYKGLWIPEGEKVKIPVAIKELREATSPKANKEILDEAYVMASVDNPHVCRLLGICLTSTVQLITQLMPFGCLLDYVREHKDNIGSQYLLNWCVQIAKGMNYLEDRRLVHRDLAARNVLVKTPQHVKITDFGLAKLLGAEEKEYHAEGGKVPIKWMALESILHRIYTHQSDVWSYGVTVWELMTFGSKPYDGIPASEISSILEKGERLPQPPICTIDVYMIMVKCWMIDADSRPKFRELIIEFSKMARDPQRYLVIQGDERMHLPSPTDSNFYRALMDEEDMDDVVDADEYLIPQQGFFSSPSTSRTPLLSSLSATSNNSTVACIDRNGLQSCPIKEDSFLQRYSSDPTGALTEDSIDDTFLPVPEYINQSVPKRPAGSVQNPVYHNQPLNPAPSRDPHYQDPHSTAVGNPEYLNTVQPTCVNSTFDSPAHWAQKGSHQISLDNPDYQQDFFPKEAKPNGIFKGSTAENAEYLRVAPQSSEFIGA
SMILES,composite z-score [1],composite z-score [2],composite z-score [3],z-score [4],composite z-score [5],composite z-score [6],composite z-score [7],composite z-score [8],composite z-score [9],composite z-score [10]
Oc1ccc2cc[n+](Cc3sc4ccccc4c3Cl)cc2c1,0.23,0.0518,0.799,-1.74 (inactive),0.469,-0.402,-0.0568,0.618,0.481,1.28
COCCOC(=O)N1C(=O)[C@@]2(c3cc(C#Cc4ccc(OC)cc4)ccc31)[C@H](c1ccc(O)cc1)N1[C@H](c3ccccc3)[C@H](c3ccccc3)OC(=O)[C@H]1[C@@H]2C(=O)N1CCc2cc(OC)c(OC)cc2C1,0.888,0.267,-0.0098,-1.34 (inactive),0.636,1.2,0.386,0.914,0.75,-0.0186
CC(C)[Si](C#Cc1ccc(Oc2ccccc2)cc1)(O[Si](C#Cc1ccc(Oc2ccccc2)cc1)(C(C)C)C(C)C)C(C)C,1.11,0.112,-0.504,-0.226 (inactive),1.37,0.478,0.0408,0.394,0.687,-0.294
O=C1C2C=CC(C(O)CCc3ccccc3)N(Nc3ccccc3F)C2C(=O)N1c1ccccc1 (stereo not given),1.17,0.909,1.09,-0.0383 (inactive),1.25,1.31,0.359,1.31,-0.242,1.04
CC(C)NC(=O)[C@@]1(c2ccc([N+](=O)[O-])cc2)CC(=O)N(C2CCCCC2)[C@@H]1c1ccc(CO)cc1I,1.04,0.719,0.902,0.61 (inactive),-0.0505,0.406,-0.527,-0.573,-0.566,-0.524
COCCOC(=O)N1C(=O)[C@@]2(c3ccccc31)[C@H](C(=O)N1CCc3cc(OC)c(OC)cc3C1)[C@H]1C(=O)O[C@H](c3ccccc3)[C@H](c3ccccc3)N1[C@@H]2c1ccc(OCCO)cc1,1.33,0.232,0.395,-1.27 (inactive),1.15,1.01,0.565,0.473,0.235,0.0475
Cc1ccc(N2C(=O)c3ccccc3[C@@H](C(=O)NC3CC3)[C@@H]2c2ccc(CO)cc2)nc1,1.24,-0.201,0.908,0.942 (inactive),-1.5,-0.968,-1.58,-1.38,-2.23,-0.314
C=C(CCCC)/C(=C/C[C@@H](OC(C)=O)c1ccc(OCCO)cc1)c1cnc2ccccc2c1,0.619,-0.12,0.149,-0.27 (inactive),0.628,-0.174,0.401,1.12,0.698,1.53
COc1ccc([C@H]2OC[C@@H]3C[C@@H](Cc4ccccc4)C(=O)N32)cc1,0.143,-0.191,-0.435,0.247 (inactive),1.3,0.228,0.424,0.821,0.326,-0.0187
COC(=O)[C@@]1(Cc2ccc(F)cc2)[C@H]2c3cc(C(=O)N(C)C)n(Cc4ccc(Cl)c(C(F)(F)F)c4)c3C[C@H]2CN1C(=O)c1ccccc1,0.546,1.6,1.46,-2.25 (inactive),0.336,1.31,0.175,0.923,-0.473,0.651
CCCCC(CC)C(O)C1C=CC2C(=O)N(Cc3ccccc3)C(=O)C2N1n1cnnc1 (stereo not given),-0.503,0.197,0.552,-0.44 (inactive),-0.0566,-0.0058,-0.286,0.0568,-0.691,0.82
COc1cc2c(cc1O)C(c1cccs1)N(C)CC2 (stereo not given),0.0826,-0.287,0.0135,0.153 (inactive),-0.654,-0.995,0.0174,-0.558,-0.332,0.0723
CCCCCN1CC=CC23O[C@@H]4C=CCCOC(=O)C4[C@H]2C(=O)N(CCCCCO)[C@@H]3C1=O (stereo not given in full),-0.158,-0.287,0.249,-0.978 (inactive),-0.8,-0.299,-1.16,-1.15,-0.503,0.516
COC(=O)[C@@]1(Cc2ccccc2)[C@H]2c3cc(C(=O)N(C)C)n(Cc4ccsc4Br)c3C[C@H]2CN1C(=O)c1ccccc1,-0.0533,0.894,1.17,-1.3 (inactive),1.02,0.439,-0.354,1.12,-0.506,0.669
CCCc1cc2c(n1Cc1cc(F)cc(F)c1)C(C)C1CN(C(=O)c3ccccc3)C(C)(C(=O)OC)C21 (stereo not given),1.01,1.28,1.33,-3.1 (inactive),1.21,1.07,0.0159,0.899,0.215,1.27
COCC(=C=CC[C@@H](O)c1cccc(OCCO)c1)C[C@@H](O)c1ccccn1,0.976,-0.193,-0.355,0.758 (inactive),0.751,0.175,0.101,0.167,0.307,0.565
CCc1cccc(NC(=O)O[C@H]2[C@H](OC(=O)Nc3ccccc3-c3ccccc3)[C@@H](OC(=O)Nc3ccccc3-c3ccccc3)[C@@H](OC)O[C@@H]2CO)c1,1.29,0.481,0.648,-2.55 (inactive),1.13,0.954,0.0707,1.38,-0.0897,0.465

SMILES,composite z-score [1],composite z-score [2],composite z-score [3],z-score [4],composite z-score [5],composite z-score [6],composite z-score [7],composite z-score [8],composite z-score [9],composite z-score [10]
CC(C)[Si]1(C(C)C)O[C@@H](c2ccccc2)c2cc(-c3ccc(-c4ccc(Cl)c(Cl)c4)o3)nc(-c3ccccc3)c21,0.735,0.0699,0.234,0.115 (inactive),0.353,-0.514,0.0831,0.0331,-0.172,0.756
[N-]=[N+]=Nc1ccccc1[C@H]1OC(c2ccc(OCCCO)cc2)=N[C@@]1(CCS(=O)(=O)c1ccccc1)C(N)=O,1.53,1.01,1.37,-1.36 (inactive),1.12,0.915,-0.541,-0.0805,0.0979,1.26
C=C[C@@H](COC(=O)OC(C)(C)C)N(Cc1ccc(OC)cc1)S(=O)(=O)c1ccc(Br)cc1,0.487,-0.189,0.166,0.255 (inactive),0.541,0.632,0.691,1,0.513,0.841
COc1cc(COC(C)=O)ccc1OC(C)=O,0.0968,1.85,0.285,-0.309 (inactive),0.301,0.578,1.04,0.505,1.17,0.47
C=C(CCCC)/C(=C/C[C@H](OC(C)=O)c1ccccc1OCCO)c1cc(C(=O)OC)ccc1OC,1.3,-0.231,-0.285,-0.616 (inactive),0.143,-0.0368,-0.184,-0.154,-0.358,1.12
C=C(CC1([C@@H](NP(=O)(c2ccccc2)c2ccccc2)[C@H]2C[C@@H]2CCCC)CC1)c1ccccc1,0.339,0.786,0.994,-2.51 (inactive),0.0431,0.014,0.243,0.438,0.104,0.705
CCCC[C@@H]1C[C@H]1[C@@H](NC(=O)c1cccs1)c1ccc(-c2ccccc2)cc1,-0.0357,-0.0102,0.69,-1.23 (inactive),0.655,-0.595,-0.0136,0.369,-0.116,1.3
COC(=O)C(CC#Cc1ccc2c(c1)[C@]1(C(=O)N2)[C@H](c2ccc(OCCO)cc2)N2[C@H](c3ccccc3)[C@H](c3ccccc3)OC(=O)[C@H]2[C@@H]1C(=O)Nc1nc2ccccc2s1)C(=O)OC,0.842,-0.348,0.0051,-0.0218 (inactive),1.03,1.28,0.313,1.09,0.42,0.0864
CC1CC/C=C\[C@H]2OC34C=CCN(Cc5ccccc5)C(=O)[C@H]3N(CCCO)C(=O)[C@@H]4C2C(=O)O1 (stereo not given in full),0.881,-0.307,0.45,-0.0477 (inactive),-1.14,-0.657,-0.574,-1.07,-0.538,-0.192
CC(C)C[C@@H]1NC(=O)[C@@H]2C[C@H](C(=O)O)[C@H](c3cccc(OCCO)c3)N2C1=O,0.881,-0.212,0.598,-0.358 (inactive),-0.246,0.12,-0.242,0.152,-0.176,-0.513
C=C[C@H](CO[Si](CC)(CC)CC)N(Cc1ccc(OC(C)=O)c(OC)c1)S(=O)(=O)c1ccc(Br)cc1,0.609,0.964,0.471,-0.0534 (inactive),0.365,0.443,0.275,0.465,0.0558,1.1
COc1cc2c(cc1O)C(C1CC1)N(Cc1sc3ccccc3c1Cl)CC2 (stereo not given),1.25,0.147,0.652,-1.57 (inactive),-0.326,0.135,-0.0122,-0.05,-0.467,1.48
C=C[C@H](OC)[C@@H](OC(=O)Nc1ccc(OC)cc1)c1ccc(O)c(F)c1,0.68,-0.446,0.3,-1.27 (inactive),-0.0655,-0.499,-1.49,-1.19,-1.16,-0.25
O=C(CS)NCCCCCCNC(=O)[C@@H]1C[C@@H]2C(=O)NCC(=O)N2[C@@H]1c1cccc(OCCO)c1,1.49,-0.293,0.632,0.288 (inactive),0.331,0.837,-0.149,-0.16,0.139,-0.755
C=CC1(C(=O)OC)CC=C(C(=O)OC)CC1 (stereo not given),0.0006,-0.259,-0.425,-1.38 (inactive),0.916,1.15,0.478,0.791,0.908,-0.115
CC1CC/C=C\[C@H]2OC34C=CCN(C(C)(C)C)C(=O)[C@H]3N(C(C)CO)C(=O)[C@@H]4C2C(=O)O1 (stereo not given in full),-1.24,-0.366,-0.266,1.11 (inactive),-0.443,-0.948,-0.698,-0.268,-0.007,1.28
CC1CC/C=C\[C@H]2OC34C=CCN(C(C)(C)C)C(=O)[C@H]3N(CCO)C(=O)[C@@H]4C2C(=O)O1 (stereo not given in full),-0.103,-0.404,0.51,0.851 (inactive),-0.98,-0.496,-1.33,-0.755,-0.739,-0.0663
